Shown are actives, neighbours in structure and some others; about 6.9% of the full set was active somewhere.
MCF10A rereplic: induces DNA re-replication in MCF 10a normal breast cells; MCF 10A DNA re-replication, Hoechst nuclear intensity, 48 h; Potency, µM (series often up to 46.1 µM), for inactives: at the top dose activity, positive = re-replication, most hits filed as activators; actives 2.9% (n = 350,000); further: potency means the concentration at half of the fitted maximal effect; % of control where 0% means no effect; nearly all actives have a fitted effect of over 50% in size
Giardia killer: kills Giardia lamblia; Giardia lamblia trophozoite viability; activity change, % at 7.66 µM, hits read low; actives 0.15% (n = 340,000); in the data active means activity change below about -80%; inconclusive means between about -30% and that limit;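 further: parasites exposed to compound for two days anaerobically before the ATP read; on the % scale 0 is the no-effect control and ±100 the full control effect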
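Giardia lamblia trophozoites (100 cells/well) were incubated with compounds for 48 h at 37 deg C under anaerobic conditions. Viability was read as ATP content by one-step luminescence after 15-30 min at room temperature.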
SW480 rerep: DNA re-replication induction in SW480 cells; SW480 DNA re-replication, Hoechst DNA content imaging, 48 h; Potency, µM (doses to about 46.1 µM), without a hit: at the top dose re-replication activation, actives largely listed as activators; actives 1.8% (n = 340,000); further: potency means the concentration at half of the fitted maximal effect; % of control where 0% means no effect; nearly all actives have a fitted effect of over 55% in size
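Per well, 250 cells were exposed to pinned compound for 48 hr. Nuclear DNA was visualised with Hoechst (40 min, 37 C) and total object intensity recorded by fluorescence scanning.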
IL-1B inflam inh: inflammasome signaling inhibition, IL-1 beta readout. THP-1 LPS/ATP IL-1B secretion, AlphaLISA, 16 h; active compounds read low. AID 743279. activity change, % at 57.5 µM. actives 4.7% (n = 360,000); in the data active means activity change below about -50%; inconclusive means mostly about -30% to -49%; further: on the % scale 0 is the no-effect control and ±100 the full control effect
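Secreted IL-1B measured by AlphaLISA bead assay after 16 h compound exposure of THP-1 cells; compounds (final up to 57.5 uM) added 1 h before LPS (250 ng/mL) and ATP (1.25 mM) stimulation; lower signal means less secretion.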
Vif-A3F inh: blocks the Vif interaction with APOBEC3F; HeLa A3F-eYFP + Vif (tagged APOBEC3F with the HIV-1 protein that degrades it), YFP fluorescence increase; Potency, µM (doses to about 46.1 µM), without a hit: top-dose activity, negative = active; actives 0.2% (n = 390,000); further: potency means the concentration at half of the fitted maximal effect; % of control where 0% means no effect; nearly all actives have a fitted effect of over 65% in size
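Fluorescence increase (Ex 488/Em 500-530) after overnight compound treatment at 37 deg C flags inhibition of Vif-driven A3F-eYFP loss in stable HeLa A3F-eYFP/Vif cells seeded overnight beforehand.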
Vif-APOBEC3G blk: blocks the Vif interaction with human APOBEC3G | HeLa A3G-eYFP + Vif (tagged APOBEC3G with the HIV-1 protein that degrades it), YFP fluorescence, overnight | Potency, µM (doses to about 46.1 µM), without a hit: at the top dose activity, negative = active, hits mostly inhibitors | actives 0.076% (n = 410,000) | AID 602310; further: potency means the concentration at half of the fitted maximal effect; on the % scale 0 is the no-effect control and ±100 the full control effect; nearly all actives have a fitted effect of over 60% in size
Target sequence (Q9HC16 whole entry, looked up): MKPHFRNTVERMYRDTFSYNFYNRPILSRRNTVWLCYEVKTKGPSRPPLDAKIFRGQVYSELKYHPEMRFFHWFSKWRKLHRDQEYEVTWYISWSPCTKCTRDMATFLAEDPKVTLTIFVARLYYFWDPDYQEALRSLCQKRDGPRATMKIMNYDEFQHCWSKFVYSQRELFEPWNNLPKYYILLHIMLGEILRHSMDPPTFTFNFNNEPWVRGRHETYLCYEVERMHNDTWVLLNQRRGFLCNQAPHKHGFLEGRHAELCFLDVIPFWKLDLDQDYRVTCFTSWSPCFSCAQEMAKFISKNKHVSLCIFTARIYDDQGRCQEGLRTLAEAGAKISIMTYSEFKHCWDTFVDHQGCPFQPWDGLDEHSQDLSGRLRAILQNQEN
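Read-out is eYFP fluorescence (Ex 488/Em 500-530) from Vif-expressing HeLa A3G-eYFP cells; more signal means A3G escaped Vif-mediated degradation. Cells plated overnight, compound pinned in, incubated overnight at 37 deg C.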
An asterisk follows results filed as active; ? = inconclusive; nt = no result given; [ ] = dose if it differs, or a comment. Unless noted, the call rests on the fitted dose curve; in most records, active means well fitted curve in the direction sought with a large enough effect; inconclusive means small, poorly fitted or top-dose-only effect, or another doubt; inactive means no such curve, though single readings can be large; an effect the other way counts as inactive or inconclusive.

SMILES	MCF10A rereplic	Giardia killer	SW480 rerep	IL-1B inflam inh	Vif-A3F inh	Vif-APOBEC3G blk
CCOc1ccc2nc(NCCNC(=O)Nc3ccccc3)c(C#N)cc2c1	?	0.2	?	1.4	-3.5%	-8.1%
COc1cc(OC)cc(-c2nc3nc(C)c(CCC(=O)Nc4cc(C)cc(C)c4)c(C)n3n2)c1	nt	nt	nt	nt	-1.4%	0.0%
O=C(Nc1nccs1)c1cnccn1	20.0%	4.1	-7.9%	-0.1	1.4%	-0.9%
Oc1ccc(/C=N/N=C(c2ccccc2)c2ccccc2)c(O)c1O	20.6µM*	12.9	-2.1%	-10.7	-0.3%	?
Cc1cc(-c2ccc(S(=O)(=O)Nc3ccc(Cl)cc3C)cc2)on1	nt	nt	nt	nt	-4.9%	-14.3%
c1ccc(CNc2nc(-c3ccccn3)nc3ccccc23)cc1	12.5%	1.6	23.6%	-71.4*	0.7%	-7.7%
COc1ccc(Cn2c(-c3ccc(OC)cc3)nc3ccccc32)cc1	-8.3%	-18.8	-7.4%	-13.7	5.6%	0.7%
COC(=O)/C=C/C(=O)Nc1cccc(C(F)(F)F)c1	23.1µM*	-5.7	?	-104.0*	-7.9%	-14.3%
CCOc1ccc2nc(/N=C/c3c(C)[nH]n(-c4ccc(C)cc4)c3=O)sc2c1	-13.1%	-3.3	-74.1%	-5.8	-3.7%	1.0%
CCN(CC)CCn1c2c(c(SCC(=O)Nc3cccc(C(F)(F)F)c3)nc1=O)CCC2	nt	nt	nt	nt	0.3%	11.1%
O=C(O)c1cccc(-c2ccc(/C=N/Nc3ccc([N+](=O)[O-])cc3)o2)c1	18.4µM*	2.6	?	-6.6	22.4µM*	?
O=C(/C=C/c1ccccc1F)c1ccoc1	?	-6.5	29.5%	-24.7	0.7%	-9.9%
CCCCCCCCn1c(=O)c(C(=O)OC)c(N)c2ccccc21	20.6µM*	2.3	-12.4%	-95.4*	-3.0%	-4.5%
O=[N+]([O-])CC(c1ccc(F)cc1)c1c[nH]c2ccccc12 (centres undefined)	13µM*	-21.0	?	0.0	-0.5%	?
S=C(NCCCc1cnc[nH]1)NCCCN(CCc1ccccc1)c1ccc(Br)cn1	nt	-5.4	nt	nt	nt	-2.6%
COc1ccccc1-c1c(C(F)(F)F)oc2cc(OCC(=O)Nc3ccccc3C(F)(F)F)ccc2c1=O	3.8%	3.0	-0.7%	-6.2	1.5%	-3.5%
COc1cc(Cl)c(CNC[C@H]2O[C@@H](n3cnc4c(N)ncnc43)[C@H](O)[C@@H]2O)c(Cl)c1O	7.31µM*	34.0	-7.6%	37.5	10.9%	-3.9%
Cc1sc(N)nc1C12CC3CC(CC(C3)C1)C2	?	4.9	4.8%	-51.7*	-1.3%	0.6%
CCN(CC)Cc1c(O)c(Cl)cc2c(C)c(C)c(=O)oc12	?	4.9	-23.7%	11.3	-2.7%	3.1%
c1ccc(CNc2nc(NCc3ccccc3)c3ccccc3n2)cc1	?	21.6	-2.3%	-99.9*	-0.7%	0.4%
COc1ccccc1Nc1nc(-c2sc(N)nc2C)cs1	-1.5%	-21.9	-6.9%	-12.1	-12.1%	-9.7%
O=C(Nc1nnc(SCc2ccc(F)cc2)s1)c1cccnc1Cl	1.2%	-13.1	-45.1%	7.1	4.3%	-0.5%
COc1ccc(S(=O)(=O)c2c(Nc3ccc(F)cc3)sc(C(=O)c3ccc4c(c3)OCO4)c2N)cc1	nt	nt	nt	nt	0.7%	-3.3%
CC(=O)N(C)c1ccc(/C=C2\C=Cc3ccccc32)cc1	nt	nt	nt	nt	nt	-3.3%
Cn1c(SCC(=O)NCc2ccco2)nnc1-c1cccc(NC(=O)c2ccccc2)c1	nt	nt	nt	nt	nt	0.1%
SMILES	MCF10A rereplic	Giardia killer	SW480 rerep	IL-1B inflam inh	Vif-A3F inh	Vif-APOBEC3G blk
CCc1ccc(NC(=O)COC(=O)c2ccccc2OCC(=O)N(C)C)cc1	nt	nt	nt	nt	nt	0.6%
COc1ccnc(Oc2ccc(F)cc2)c1C(=O)N/C=N/OCc1ccc(F)cc1Cl	0.9%	-2.2	?	-64.5*	-4.0%	-4.2%
CO/N=C/NC(=O)N1OC[C@@H]2COc3ccc4ccccc4c3[C@@H]21	0.9%	-10.9	0.1%	-7.5	9.3%	-1.6%
COc1ccc(O)c(/C=C2/SC(=S)N(Cc3ccccc3)C2=O)c1	13µM*	-26.4	15.3%	4.7	?	?
CC1CCCCC1NC(=O)/C(C#N)=C/c1ccccc1F (centres undefined)	14.6µM*	12.2	?	-101.2*	-27.3%	?
C/C(=N\NC(=S)NC(C)C)c1ccc2c(c1)OCCO2	?	-2.1	-0.7%	-79.2*	-6.2%	-16.5%
COc1ccc(C2c3[nH]c4ccc(OC)cc4c3CCN2C(=O)Nc2ccccc2)cc1 (centres undefined)	nt	nt	nt	nt	1.4%	-4.6%
O=c1c2oc3ccccc3c2n(Cc2ccccc2F)c(=O)n1Cc1ccccc1	nt	nt	nt	nt	2.2%	1.5%
COc1cc(C(=O)N/N=C/c2ccccn2)cc(OC)c1OC	20.6µM*	17.6	18.4µM*	81.8	-7.8%	?
S=C(NCc1ccncc1)Nc1ccc(Br)cc1	-11.0%	-3.0	-1.5%[9.22 µM]	23.1	7.3%	1.0%
Cc1cccc(NC(=S)NCCSc2ccc(Cl)cc2)c1	?	4.3	-0.2%	-105.2*	4.5%	0.8%
Cc1ccc(C(=O)N(C)CC(=O)Nc2ccc(Cl)c(C(F)(F)F)c2)cc1S(=O)(=O)N1CCCCC1	20.6µM*	9.4	?	-23.3	-1.6%	-7.9%
COCCCn1c(SCC(=O)Nc2ccc(OC)cc2)nc2c(sc3ccccc32)c1=O	nt	nt	nt	nt	-4.9%	-5.0%
CC(=O)Nc1cc(-c2cccc(C)c2)cn2c(-c3ccc(S(C)(=O)=O)cc3)cnc12	nt	nt	nt	-57.4*	nt	-12.7%
O=c1[nH]c(-c2ccc(O)cc2)nc2scc(-c3cccs3)c12	7.31µM*	-23.1	11.8%	-20.3	-6.2%	0.2%
Cc1cccc(NC(=O)c2ccc(S(=O)(=O)N3CCCCCC3)cc2)n1	24.3%	-0.4	-481.6%	-69.6*	2.0%	0.5%
OC(c1ccc(F)cc1)c1nc(-c2cncnc2)cs1 (centres undefined)	nt	nt	nt	-86.0*	nt	-5.6%
CCOc1ccc(/C=N/NC(=O)c2[nH]c3ccc(C)cc3c2C)cc1	?	20.2	27.4%	-24.3	8.3%	-27.7%
Cc1ccc(C(=O)/C=C/c2ccc(F)cc2)o1	?	0.7	?	-103.1*	-14.8%	?
CCCNc1nc(=S)n(-c2ccccc2)c(C)c1C(C)=O	?	-25.4	0.0%	0.0	2.6%	6.3%
O=C(COC(=O)c1nc(Cl)ccc1Cl)c1ccc[nH]1	-7.7%	?	-11.0%	8.1	2.5%	-0.2%
O=C(NCCc1ccc(Cl)cc1)C(=O)NCC(c1cccs1)S(=O)(=O)c1cccs1 (centres undefined)	nt	nt	nt	nt	1.3%	2.6%
O=C(Nc1nc2ccc(S(=O)(=O)N3CCCC3)cc2s1)C1CCCCC1	10.3µM*	14.0	7.31µM*	-4.9	-1.5%	?

Compound activity from PubChem.
